Several values for one entry are separate records, joined by “and”; a condition that tells them apart may be missing. Equal values may be shown once. Inconclusive results are not listed. Where a structure was tested more than once in an assay, its records may differ in their call. Activity calls are given as the source filed them. Calls follow the shape of the full dose curve.

For assay [1], the target named is Acetylcholinesterase (Homo sapiens) (UniProt P22303). The experiment in a line: Acetylcholinesterase (AChE) small molecule antagonists: colormetric cell-based qHTS assay (AID 1347395). Also: nearly all actives have a fitted effect of over 30% in size. Also: potency is read from the fitted curve at half-maximal effect. A digest of the protocol: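 In this cell-based qHTS, attached SH-SY5Y cells were treated with test chemicals for 30 min, after which acetylthiocholine hydrolysis was followed by DTNB colour development over 90 min at 37 C.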
Sequence of Acetylcholinesterase (Homo sapiens) (P22303 whole entry, looked up): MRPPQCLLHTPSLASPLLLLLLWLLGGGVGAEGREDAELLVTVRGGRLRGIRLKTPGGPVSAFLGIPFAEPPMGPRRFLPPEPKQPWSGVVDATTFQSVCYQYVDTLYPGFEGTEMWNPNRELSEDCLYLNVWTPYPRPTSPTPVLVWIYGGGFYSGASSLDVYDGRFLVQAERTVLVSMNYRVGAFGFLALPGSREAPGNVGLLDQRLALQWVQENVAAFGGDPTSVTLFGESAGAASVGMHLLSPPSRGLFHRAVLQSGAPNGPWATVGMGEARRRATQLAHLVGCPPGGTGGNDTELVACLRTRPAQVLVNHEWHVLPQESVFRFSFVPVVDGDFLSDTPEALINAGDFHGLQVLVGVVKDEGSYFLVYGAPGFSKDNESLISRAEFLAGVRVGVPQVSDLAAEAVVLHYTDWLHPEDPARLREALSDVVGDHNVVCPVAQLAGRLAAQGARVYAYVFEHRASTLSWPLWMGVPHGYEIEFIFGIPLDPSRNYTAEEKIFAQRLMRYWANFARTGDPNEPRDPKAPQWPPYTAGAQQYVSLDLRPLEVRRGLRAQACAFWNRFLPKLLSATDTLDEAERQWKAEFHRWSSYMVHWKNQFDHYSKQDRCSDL
(Quantitative high-throughput screening tests each substance at several concentrations.)

Assay [2] has the same target. Nature of the assay: Acetylcholinesterase (AChE) small molecule antagonists: enzyme-based qHTS assay (AID 1347397). Also: nearly all actives have a fitted effect of over 55% in size. The following applies: Potency: AChE enzyme activity inhibition; outcome: AChE enzyme activity inhibition. A digest of the protocol: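 Colorimetric DTNB read-out of thiocholine released from acetylthiocholine by recombinant human AChE (50 mU/mL as dispensed). Compounds were preincubated 30 min at RT before substrate/DTNB addition, with a 10 min RT reaction.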

Assay [3] has the same target. Nature of the assay: Acetylcholinesterase (AChE) small molecule antagonists: fluorescence cell-based qHTS assay (AID 1347398). Also: nearly all actives have a fitted effect of over 50% in size. The following applies: Potency: AChE activity; outcome: AChE activity. A digest of the protocol:
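SH-SY5Y, 2,000 cells/well, attached overnight; cmpd 30 min 37 C; acetylthiocholine/Thiolite Green cocktail 40 min RT; fluorescence Ex/Em 490/520 nm.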

For assay [4] the target is unchanged. Nature of the assay: Acetylcholinesterase (AChE) small molecule antagonists: enzyme-based qHTS assay with human liver microsomes (AID 1347399). Also: nearly all actives have a fitted effect of over 60% in size. The following applies: Potency: qHTS inhibition; outcome: qHTS inhibition. Summed up:
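Recombinant human AChE (50 mU/mL in the enzyme mix) and human liver microsomes (0.25 mg/mL final) were preincubated with compound and NADPH (0.25 mg/mL final) for 30 min at 37 C. Acetylthiocholine/DTNB was then added; thiocholine was read colorimetrically after 10 min at room temperature.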
% is scaled to controls: 0 for no effect and ±100 for the full control effect.

For `CC(O)C#CC(C)O` (stereo not given), the Potency result in assay [1], in assay [2], in assay [3] and in assay [4] was “inactive” each time.

Turning to `Cc1ccc2ccccc2c1[N+](=O)[O-]`, the Potency result in assay [1], in assay [2], in assay [3] and in assay [4] was “inactive” each time.

With `Oc1ccc(C2(c3ccc(O)c(C4CCCCC4)c3)CCCCC2)cc1C1CCCCC1`, the Potency entry in assay [1], in assay [2], in assay [3] and in assay [4] was “inactive” in each case.

Regarding `Oc1c(Cl)cc(Cl)c2cccnc12`, the Potency entry in assay [1], in assay [2], in assay [3] and in assay [4] was “inactive” each time.

Consider `Nc1ccc(O)c(C(=O)O)c1`, for which the Potency result in assay [1], in assay [2], in assay [3] and in assay [4] was “inactive” throughout.

Consider `COc1cc(/C=C/C(=O)CC(=O)/C=C/c2ccc(O)c(OC)c2)ccc1O`, for which the Potency result in assay [1], in assay [2], in assay [3] and in assay [4] was “inactive” throughout.

Take `CC(C)=CC(=O)O`: the Potency result in assay [1], in assay [2], in assay [3] and in assay [4] was “inactive” each time.

Consider `CCOC(=O)[C@H](CCc1ccccc1)N[C@@H](C)C(=O)N(CC(=O)O)C1Cc2ccccc2C1`, for which the Potency result in assay [1], in assay [2], in assay [3] and in assay [4] was “inactive” each time.

For `CN1CCC(=C2c3ccccc3C=Cc3ccccc32)CC1`, the Potency entry in assay [1], in assay [2], in assay [3] and in assay [4] was “inactive” in each case.

For the compound `CCCC(O)C(O)CO` (stereo not given), the Potency result in assay [1], in assay [2], in assay [3] and in assay [4] was “inactive” in each case.

Consider `C=CC(=O)CC`, for which the Potency result in assay [1], in assay [2], in assay [3] and in assay [4] was “inactive” throughout.

Consider `O=C(O)CC(=O)O`, for which the Potency result in assay [1], in assay [2], in assay [3] and in assay [4] was “inactive” throughout.

Take `CN(C)CCCOC1(Cc2ccccc2)CCCCCC1`: the Potency result in assay [1], in assay [2], in assay [3] and in assay [4] was “inactive” throughout.

Turning to `O=C(Cl)c1ccc(F)c(Cl)c1`, the Potency result in assay [1], in assay [2], in assay [3] and in assay [4] was “inactive” in each case.

Turning to `Cc1cccnc1`, the Potency result in assay [1], in assay [2], in assay [3] and in assay [4] was “inactive” throughout.

For the compound `Cc1cccc(N)n1`, the Potency entry in assay [1], in assay [2], in assay [3] and in assay [4] was “inactive” in each case.

Take `NC(N)=NCCC[C@H](N)C(=O)O`: the activity, negative = inhibition in assay [1] was 5.24% [at 10.5 µM] (inactive). In addition, the figures for the activity change, negative = inhibition in assay [2], in assay [3] and in assay [4] were -0.554% [at 10.5 µM] (inactive), 6.4% [at 10.5 µM] (inactive) and -0.0087% [at 10.5 µM] (inactive), respectively.

With `CCCCC/C=C\C/C=C\CCCCCCCC(=O)O`, the Potency entry in assay [1], in assay [2], in assay [3] and in assay [4] was “inactive” each time.

Regarding `CCCCCCCCN`, the Potency result in assay [1], in assay [2], in assay [3] and in assay [4] was “inactive” in each case.

`CCCCCC/C(C=O)=C\c1ccccc1`: the Potency entry in assay [1], in assay [2], in assay [3] and in assay [4] was “inactive” throughout.

`Cc1ccc(C)o1`: the Potency entry in assay [1], in assay [2], in assay [3] and in assay [4] was “inactive” throughout.

For `Cc1ncc(CO)c(CN)c1O`, the Potency entry in assay [1], in assay [2], in assay [3] and in assay [4] was “inactive” in each case.

With `CC1=C(O)C(=O)OC1C` (stereo not given), the Potency result in assay [1], in assay [2], in assay [3] and in assay [4] was “inactive” throughout.

As to `CCCCCCC(C)OC(=O)COc1nc(F)c(Cl)c(N)c1Cl` (stereo not given), the Potency entry in assay [1], in assay [2], in assay [3] and in assay [4] was “inactive” each time.

Take `Cn1c(=O)c2c(ncn2CC2OCCO2)n(C)c1=O`: the Potency result in assay [1], in assay [2], in assay [3] and in assay [4] was “inactive” throughout.

For `CCOC(=O)CC(C(C)=O)C(C)=O`, the Potency result in assay [1], in assay [2], in assay [3] and in assay [4] was “inactive” throughout.

Take `Nc1ccc(Oc2cccc(Oc3ccc(N)cc3)c2)cc1`: the Potency entry in assay [1], in assay [2], in assay [3] and in assay [4] was “inactive” each time.

As for `CCCCNS(=O)(=O)c1ccc(C)cc1`, the Potency entry in assay [1], in assay [2], in assay [3] and in assay [4] was “inactive” in each case.

`CCCCCCCC=O`: the Potency entry in assay [1], in assay [2], in assay [3] and in assay [4] was “inactive” in each case.

In the case of `C=C(C)C(=O)Nc1ccc(Cl)c(Cl)c1`, the Potency entry in assay [1], in assay [2], in assay [3] and in assay [4] was “inactive” in each case.

`c1ccc(CCc2ccccc2)cc1`: the Potency result in assay [1], in assay [2], in assay [3] and in assay [4] was “inactive” each time.

On to `Nc1cc(N)cc(C(=O)O)c1`, for which the Potency entry in assay [1], in assay [2], in assay [3] and in assay [4] was “inactive” in each case.

Consider `Cc1ccc(S(=O)(=O)NC(=O)NC2CCCC2)cc1`, for which the Potency entry in assay [1], in assay [2], in assay [3] and in assay [4] was “inactive” each time.

As for `CC(C)(C)[C@@H](O)[C@@H](Cc1ccc(Cl)cc1)n1cncn1`, the Potency result in assay [1] was “inactive and 71 µM (active)”. Besides, the Potency entry in assay [2], in assay [3] and in assay [4] was “inactive” each time.

For the compound `NS(=O)(=O)c1ccc(C(=O)O)cc1`, the Potency entry in assay [1], in assay [2], in assay [3] and in assay [4] was “inactive” throughout.

As for `O=C(Nc1ccc2c(c1)Cc1ccccc1-2)C(F)(F)F`, the Potency entry in assay [1], in assay [2], in assay [3] and in assay [4] was “inactive” in each case.

As to `O=C(C(=O)c1ccc(Br)cc1)c1ccc(Br)cc1`, the activity, negative = inhibition in assay [1] is 1.28% [at 23.6 µM] (inactive). For the same compound, the activity change, negative = inhibition in assay [2] was 1.82% [at 23.6 µM] (inactive); in assay [3], -2.19% [at 23.8 µM] (inactive); in assay [4] it was -3.65% [at 23.6 µM] (inactive).

In the case of `CC(C)(C)S`, the Potency entry in assay [1], in assay [2], in assay [3] and in assay [4] was “inactive” each time.

As to `CC(O)COc1ccccc1` (stereo not given), the Potency entry in assay [1], in assay [2], in assay [3] and in assay [4] was “inactive” throughout.

For `CCOC(=O)C1=NOC(c2ccccc2)(c2ccccc2)C1`, the Potency entry in assay [1], in assay [2], in assay [3] and in assay [4] was “inactive” each time.

In the case of `CN1CCN(C)CC1`, the Potency result in assay [1], in assay [2], in assay [3] and in assay [4] was “inactive” throughout.

As for `CCN(CC)c1ccc(C(=O)c2ccccc2C(=O)O)c(O)c1`, the Potency entry in assay [1], in assay [2], in assay [3] and in assay [4] was “inactive” each time.

As to `OCC(O)[C@@H](O)[C@H](O)[C@H](O)CO[C@H]1O[C@H](CO)[C@@H](O)[C@H](O)[C@H]1O` (stereo not given in full), the Potency entry in assay [1], in assay [2], in assay [3] and in assay [4] was “inactive” in each case.

Turning to `CC1(C)O[C@@H]2C[C@H]3[C@@H]4C[C@H](F)C5=CC(=O)C=C[C@]5(C)[C@H]4[C@@H](O)C[C@]3(C)[C@]2(C(=O)CO)O1`, the Potency entry in assay [1], in assay [2], in assay [3] and in assay [4] was “inactive” each time.

With `CC(Cl)C(Cl)Cl` (stereo not given), the Potency entry in assay [1], in assay [2], in assay [3] and in assay [4] was “inactive” each time.

For `OC[C@@H](O)[C@H](O)[C@H](O)[C@@H](O)CO`, the Potency result in assay [1], in assay [2], in assay [3] and in assay [4] was “inactive” each time.

Turning to `O=C(O)c1cccc(Oc2ccccc2)c1`, the Potency entry in assay [1], in assay [2], in assay [3] and in assay [4] was “inactive” throughout.

Turning to `O=C(O)c1ccco1`, the Potency entry in assay [1], in assay [2], in assay [3] and in assay [4] was “inactive” each time.

In the case of `CC(=O)/C(C)=C/C1C(C)=CCCC1(C)C` (stereo not given), the Potency entry in assay [1], in assay [2], in assay [3] and in assay [4] was “inactive” in each case.

Regarding `CO[Si](CCCNCCNCCN)(OC)OC`, the Potency result in assay [1], in assay [2], in assay [3] and in assay [4] was “inactive” throughout.

With `CC(C)CC(=O)CC(C)C`, the Potency result in assay [1], in assay [2], in assay [3] and in assay [4] was “inactive” in each case.

On to `Cc1oc(C)c(C(=O)Nc2ccccc2)c1C`, for which the Potency result in assay [1], in assay [2], in assay [3] and in assay [4] was “inactive” each time.

Consider `O=C1c2ccccc2Cc2ccccc21`, for which the Potency entry in assay [1], in assay [2], in assay [3] and in assay [4] was “inactive” throughout.

Consider `CCNc1nc(NC(C)(C)C)nc(OC)n1`, for which the Potency entry in assay [1], in assay [2], in assay [3] and in assay [4] was “inactive” each time.

Consider `COc1cc(NS(=O)(=O)c2ccc(N)cc2)ncn1`, for which the Potency entry in assay [1], in assay [2], in assay [3] and in assay [4] was “inactive” each time.

Consider `C=CC(=O)OCCOC(=O)CCC(=O)O`, for which the Potency result in assay [1], in assay [2], in assay [3] and in assay [4] was “inactive” in each case.

As for `CC(=O)OCCC1CCCCC1`, the Potency entry in assay [1], in assay [2], in assay [3] and in assay [4] was “inactive” in each case.

On to `Cc1c[nH]c2ccccc12`, for which the Potency result in assay [1], in assay [2], in assay [3] and in assay [4] was “inactive” each time.

In the case of `COc1cccc(CCc2ccccc2OCC(CN(C)C)OC(=O)CCC(=O)O)c1` (stereo not given), the Potency result in assay [1], in assay [2], in assay [3] and in assay [4] was “inactive” throughout.

As to `CCOC(=O)C1=C(C)NC(C)=C(C(=O)OC)C1c1cccc([N+](=O)[O-])c1` (stereo not given), the Potency entry in assay [1], in assay [2], in assay [3] and in assay [4] was “inactive” in each case.

The values above are taken from PubChem BioAssay (Tox21).
